# The supplement of paper PMC6555819
# Tests used:
# Experiment in all cases: PBM binding z-score (relative to random genomic background probes); higher = stronger binding; sequences stand for … in GC…GCGATTGACAGCGTAGAATGAAGG
# [1] = test system: FXR:RXRa (NR concentration 270 nM, RXRa partner concentration 90 nM)
# Outline: (§1)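 On custom Agilent 4×180K arrays, double-stranded probes with 34-nt variable regions carried direct-repeat seeds, single-nucleotide variants, half-site ablations or random human genomic background. Ligand-free nuclear receptor dimers were applied for 1 h, and binding was read with antibodies against each partner (one per run). Binding z-scores come from regression-normalized fluorescence, with the random background probes as reference.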
# [2] = test system: LXRa:RXRa (NR concentration 270 nM, RXRa partner concentration 90 nM)
# Outline: as §1
# [3] = test system: LXRa homodimer (NR concentration 270 nM)
# Outline: as §1
# [4] = test system: LXRb:RXRa (NR concentration 270 nM, RXRa partner concentration 90 nM)
# Outline: as §1
# [5] = test system: LXRb homodimer (NR concentration 270 nM)
# Outline: as §1
# [6] = test system: PPARa:RXRa (NR concentration 270 nM, RXRa partner concentration 90 nM)
# Outline: as §1
# [7] = test system: PPARg:RXRa (NR concentration 180 nM, RXRa partner concentration 90 nM)
# Outline: as §1
# [8] = test system: PPARg:RXRa 270nM:90nM, anti-RXR (NR concentration 270 nM, RXRa partner concentration 90 nM)
# Outline: as §1
# [9] = test system: PPARg:RXRa 30nM:10nM, anti-RXR (NR concentration 30 nM, RXRa partner concentration 10 nM)
# Outline: as §1
# [10] = test system: PPARg:RXRa 90nM:30nM, anti-RXR (NR concentration 90 nM, RXRa partner concentration 30 nM)
# Outline: as §1
# [11] = test system: PPARg:RXRa DBDmut IVT, anti-RXR (DBD mutation: RXRa K156A/R161A, NR concentration 270 nM, RXRa partner concentration 90 nM)
# Outline: as §1
# [12] = test system: PPARg:RXRa IVT, anti-PPARg (NR concentration 270 nM, RXRa partner concentration 90 nM)
# Outline: as §1
# [13] = test system: PPARg DBDmut:RXRa IVT, anti-PPARg (DBD mutation: PPARg1 K132A/R137A, NR concentration 270 nM, RXRa partner concentration 90 nM)
# Outline: as §1
# [14] = test system: PPARg DBDmut IVT, anti-PPARg (DBD mutation: PPARg1 K132A/R137A, NR concentration 270 nM)
# Outline: as §1
# [15] = test system: PPARg homodimer (NR concentration 180 nM)
# Outline: as §1
# [16] = test system: PXR homodimer (NR concentration 270 nM)
# Outline: as §1
# [17] = test system: RARa:RXR (NR concentration 270 nM, RXRa partner concentration 90 nM)
# Outline: as §1
# [18] = test system: RARa homodimer (NR concentration 270 nM)
# Outline: as §1
# [19] = test system: RARb:RXRa (NR concentration 270 nM, RXRa partner concentration 90 nM)
# Outline: as §1
# [20] = test system: PXR:RXRa (NR concentration 270 nM, RXRa partner concentration 90 nM)
# Outline: as §1
Sequence,PBM binding z-score [1],PBM binding z-score [2],PBM binding z-score [3],PBM binding z-score [4],PBM binding z-score [5],PBM binding z-score [6],PBM binding z-score [7],PBM binding z-score [8],PBM binding z-score [9],PBM binding z-score [10],PBM binding z-score [11],PBM binding z-score [12],PBM binding z-score [13],PBM binding z-score [14],PBM binding z-score [15],PBM binding z-score [16],PBM binding z-score [17],PBM binding z-score [18],PBM binding z-score [19],PBM binding z-score [20]
GATAAAGGGTCAGCTAGAGGCCAGAGTATGGAAA,5.39,3.97,0.0664,3.27,0.0558,5.06,4.3,4.76,2.03,3.31,2.27,2.89,0.542,-0.0188,3.27,-0.0592,4.78,1.02,5.21,–
ATCGAAAGGTCGAAGGTGACTATACCCACCCGAA,4.54,3.72,0.344,3.07,0.925,4.92,5.16,5,2.71,4.38,0.283,2.43,0.926,0.616,2.37,0.106,4.31,0.973,3.79,–
AATACAGGGTCACTAGGCCAGAGTGGGTACGAAT,5.94,5.03,0.964,3.77,0.863,5.69,8.11,6.63,3.08,5.4,3.88,5.89,2.29,2.32,2.94,0.0148,4.01,0.459,4.03,–
CCTTACAGGTCAAGGTTATAGCACGGGTGGTACG,6.13,4.73,2.02,3.5,1.18,5.2,4.94,4.89,1.9,3.82,3.89,4.19,0.977,0.925,3.36,0.575,4.39,1.94,4.65,–
TCTTATAGATCAATAGAGGTTAAGAAAGTGCGCT,1.14,4.21,0.848,2,0.0677,1.92,0.685,2.02,3.21,2.51,1.88,0.653,0.623,0.528,1.11,0.488,1.99,0.901,1.03,–
TGTCAGAGTTCAAAGGTAACGTAAGTATCCACAC,7.14,6.58,4.05,4.65,1.22,5.88,7.19,6.65,3.88,5.98,0.11,3.16,0.991,1.01,2.95,5.44,7.02,-0.164,4.47,–
GCTTACGGGTGAAAGGTTATAGCATGAATAGAAT,2.96,2.79,0.142,3,-0.294,5.7,9.88,8.08,7.78,8.71,3.24,4.67,0.644,0.4,1.72,0.0936,4.93,0.6,2.14,–
CGTCTAAGGTCAAAGGTCAGTGAAGAGATGACGG,8.79,7.27,4.41,6.95,2.67,7.45,11,8.6,8.75,10.3,4.71,5.84,0.729,0.828,5.87,2.61,8.98,4,6.07,–
CTTTACGGGTCAAGGTTATAGCACGGGTGGTACG,5.72,4.66,1.01,3.35,0.665,5.26,5.26,5.41,2.59,4.51,3.74,4.39,1.72,1.23,2.84,0.731,4.6,0.604,4.17,–
CGTCTAAGTTCAAGGTAACGTAACAGAAAGCAGC,4.08,3.47,1.01,2.01,0.51,3.18,1.39,2.11,0.885,1.69,0.796,1.09,0.251,0.258,1.64,2.9,2.09,0.625,3.79,–
GGAACGGGGGCAAGTTGATAGCAGAGTTTGATGG,3.27,2.87,0.913,4.45,7.1,4.02,3.2,4.52,2.09,3.58,4.41,5.53,10.8,12.6,2.77,2.97,2.7,2.02,3.54,–
AATACAGGGTCGCTAGGCCAGAGTAGGTACGAAT,0.424,0.524,-0.204,0.525,-0.053,1.37,1.05,0.765,0.105,0.482,0.129,1.16,0.521,-0.263,0.213,-0.199,0.9,0.178,1.49,–
GATACAGGGTCAGCTTGAGGCCAGAGTATGGAAA,4.2,2.37,-0.58,2.03,-0.747,3.98,2.71,2.81,0.493,1.56,1.23,2,-0.407,-0.636,1.71,-0.346,3.44,-0.0727,3.72,–
TCTCGGAGGACACGAAAGGTGAGAGCTCGACATC,0.988,0.364,-0.458,-0.112,-0.994,1.22,0.346,1.01,2.1,1.25,1.27,0.956,-0.191,-0.811,0.673,-0.496,1.05,-0.329,2.26,–
GATACAAGGTCAGCTAGAGGCCAGAGTATGGAAA,5.51,3.77,0.325,2.78,-0.103,4.53,3.95,3.5,1.23,2.18,2.56,3.25,0.75,0.155,3.37,0.19,4.64,1.06,5.05,–
ATATGTAGGTTAGCTGGCGTCATTCAGACTAGGC,-0.167,0.0704,-0.277,-0.239,0.141,1.69,2.61,2.43,0.729,1.81,6.56,5.58,1.28,0.35,0.334,-0.283,0.227,0.262,0.462,–
CTCGAAAGGTCGTCCTCAGGTGAGTATACCAAAC,4.94,3.75,0.547,3.32,0.328,4.54,2.08,3.47,0.492,2.43,0.175,1.77,0.216,-0.144,1.94,0.134,4.1,-0.0286,3.8,–
CCTTACGGGCCACGAGGTTATAGCACGACGAGCG,0.333,0.406,-0.158,0.202,-0.806,1.44,1.29,0.67,-0.315,0.471,0.97,1.16,-0.462,-1.1,0.126,-0.12,1.06,-0.0676,1.15,–
CAAACTAGGTCACCGGGAGGTCAAAGTCCGCATG,6.46,6.26,6.39,5.87,1.73,6.17,9.53,8,6.05,8.25,8.47,9.02,1.69,0.534,6.45,4.09,7.76,3.15,5.16,–
ATATGGAGGTTAGCTGGGGTCATTCAGACTAGGC,5.58,6.45,4.02,5.67,1.51,5.04,3.15,3.77,1.68,2.72,2.62,2.93,1.36,1.19,2.73,5.39,5.62,1.8,3.66,–
ATCGAAAGGGCGTGAGGTGAGTATACAGAAAGGC,0.437,0.45,-0.364,0.429,-0.169,1.36,0.822,0.778,0.328,0.452,-0.47,1.02,0.673,0.814,0.257,0.256,1.08,0.276,1.89,–
ACATGTAGGTTAGGGTCATTCAGAAAGTAGGGAA,5.38,4.23,1.48,4.58,1.99,5.48,6.68,5.77,3.37,5.57,5.77,5.83,–,3.59,3.84,2.63,5.07,1.97,3.61,4.47
CGAACTAGGACAAAGGACAGTGAAAGGCGACGTA,-0.156,-0.553,-0.411,-0.765,-0.967,2.45,5.34,5.78,3.93,5.64,4.53,4.05,–,-0.402,0.327,-0.257,-0.272,-0.328,1.12,-0.405
ATATGTAGGTTAGGGTCATGCAGAAAGTAGGGAA,4.77,4.14,0.926,4.29,1.21,5.74,7.7,6.66,4.91,6.3,6.6,6.52,–,2.44,2.6,1.01,5.05,1.83,3.66,4.26
CGCCCAAGGTCAGCAGGTCAGTGAAAGCGACGTG,5.7,4.2,0.381,2.99,-0.0743,4.81,3.8,4.59,1.02,2.98,2.94,3.56,0.803,-0.776,3.74,0.324,5.15,1.97,5.18,–
CCGTACGGGTCAAGGTTATAGCACGGGTGGTACG,5.23,3.78,-0.221,3.11,-0.132,4.76,4.03,4.28,1.2,2.77,0.0598,2.11,-0.559,-1.41,1.37,0.0308,4.49,-0.0555,4.09,–
ATATGTAGGTTACATCGGGGTCATTCAGGCTATG,4.88,5.89,3.8,4.91,1.46,5.71,7.19,6.35,4.23,5.65,7.87,7.63,3.44,3.24,3.92,10.3,7,1.93,3.25,–
CTCGAAAGGTCGTGCTCAGGTGAGTACACCAAAC,5.63,3.63,0.149,3.14,0.685,4.94,3.11,4.4,1.61,2.91,1.21,2.09,1.56,1.04,2.94,0.541,4.67,0.374,4.05,–
CGAACTAGGTCGAAGGACAGTGAAAGGCGACGTA,-0.0707,-0.21,-0.395,-0.3,-1.11,2.52,5.13,5.69,2.98,5.61,4.92,5.17,–,-0.201,0.0184,-0.851,-0.0163,-0.8,1.18,-0.467
AGTCAAAGTTCTTCTAGGTAACGTAAGATATGCT,0.261,-0.366,0.0883,-0.0374,0.0414,0.304,0.844,1.16,0.354,0.549,0.515,1.89,0.999,1.12,0.188,0.42,0.106,0.636,0.948,–
